The list is not random: actives were taken first. Their share in the collection is about 19%.
KB-V1 MDR tox = KB-V1 MDR subline cytotoxicity; KB-V1 MDR cells viability, CellTiter-Glo, 72 h; Potency, µM (highest dose often 46.1 µM), usual class: cytotoxic; hit rate 3.4% among 400,000; note: nearly all actives have a fitted effect of over 60% in size
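Cytotoxicity toward P-gp-expressing KB-V1 cells was determined as loss of CellTiter-Glo luminescence after 72 h at 37 degrees C. Compounds were tested in quantitative HTS format across a concentration range, with curves fitted to normalized data.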
KB-3-1 tox = KB-3-1 parental cell cytotoxicity; Potency, µM (top dose mostly 46.1 µM), actives largely listed as cytotoxic; hit rate 1.4% among 400,000; KB-3-1 viability, CellTiter-Glo ATP luminescence, 72 h; note: nearly all actives have a fitted effect of over 60% in size
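Cells are dispensed, compounds pinned in, plates held at 37 °C for 72 h, then CellTiter-Glo is added and luminescence read after 10 minutes. Cell line: parental KB-3-1 in phenol-red-free DMEM, 10% FBS.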
HT1080-NT tox = kills 2HG-producing HT-1080-NT fibrosarcoma cells. HT-1080-NT fibrosarcoma viability, CellTiter-Glo ATP luminescence, 48 h. Potency, µM (titrated, usually from 46.1 µM), for the others: at the top dose activity, negative = less viability, most hits filed as cytotoxic. hit rate 1.6% among 360,000;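 note: NT is the 2HG producing partner of a matched IDH1 knockdown line; 0% = DMSO-treated cells and -100% = media-only wells without cells; nearly all actives have a fitted effect of over 55% in size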
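HT-1080-NT fibrosarcoma cells (2HG-overproducing), 750 cells/well in RPMI with 5% FBS, dosed after 2 h and incubated 48 h at 37C. CellTiter-Glo luminescence normalized to DMSO and no-cell wells; concentration-response curves fitted and classed.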
DT40 TDP1 no CPT = qHTS for Inhibitors of human tyrosyl-DNA phosphodiesterase 1 (TDP1): qHTS in cells in absence of CPT; DT40 Tdp1-/- hTDP1 cells, no CPT, ATP luminescence, 48 h; Potency, µM (doses to about 46.2 µM), for the others: at the top dose activity change, negative = growth inhibition, hits mostly inhibitors; hit rate 15% among 420,000; note: nearly all actives have a fitted effect of over 55% in size
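Compound effects on proliferation are scored in DT40 Tdp1-/-;hTDP1 cells in the absence of CPT. ATP levels (CellTiter-Glo luminescence) are recorded after a ≥48 hr, 37 °C incubation.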
TDP1 cell CPT = DT40-hTDP1 cell growth loss with CPT; chicken DT40 Tdp1-/-;hTDP1 cells + 20 nM CPT, ATP luminescence, 48 h; Potency, µM (titrated, usually from 46.2 µM), for the others: at the highest dose activity change, negative = growth inhibition, actives largely listed as inhibitors; hit rate 12% among 420,000; AID 686979; note: nearly all actives have a fitted effect of over 55% in size
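Chicken DT40 Tdp1-/- cells stably complemented with human TDP1 were seeded at 400 cells/well in medium containing 20 nM camptothecin, exposed to pin-transferred compounds, and grown at 37 °C for at least 48 hr. Viability was read as ATP luminescence.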
HT1080 IDH1KD tx = toxicity to HT-1080 IDH1 knockdown cells (counter line); HT-1080 IDH1 knockdown viability, ATP luminescence, 48 h; Potency, µM (titrated, usually from 46.1 µM), without a hit: at the highest dose activity, negative = toxicity, hits mostly cytotoxic; hit rate 2% among 360,000;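 note: 0% = DMSO wells and -100% = cell-free medium wells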
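Cytotoxicity counter-line: IDH1KD HT-1080, 48 h, CellTiter-Glo. Curves classed by r2, magnitude and activity.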
An asterisk follows results filed as active. Calls come from the whole dose curve; as a rule, active = well fitted curve in the direction sought with a large enough effect; inconclusive = small, poorly fitted or top-dose-only effect, or another doubt; inactive = no such curve, though single readings can be large; an effect the other way counts as inactive or inconclusive. Unless noted, % is set by controls: 0 for no effect and ±100 for the full control effect; potency is the fitted concentration of half-maximal effect.

How did COc1cc(CNCc2ccccc2)ccc1OCC(O)c1ccccc1 (stereo not drawn) do in these assays?
KB-V1 MDR tox: inactive; KB-3-1 tox: inactive; HT1080-NT tox: -2%; DT40 TDP1 no CPT: inconclusive; TDP1 cell CPT: -25%; HT1080 IDH1KD tx: -1%

Results for CCOc1cc(C(=O)NC2CCCCCCC2)cc(OCC)c1OCC ?
KB-V1 MDR tox: inactive; KB-3-1 tox: inactive; HT1080-NT tox: 14%; DT40 TDP1 no CPT: inconclusive; TDP1 cell CPT: -15%; HT1080 IDH1KD tx: 11%

How did CCCCOc1ccc(C(=O)NCC(=O)NCC(c2ccc(OC)cc2)N2CCCC2)cc1 (stereo not drawn) do in these assays?
KB-V1 MDR tox: inactive; KB-3-1 tox: inactive; HT1080-NT tox: -1%; DT40 TDP1 no CPT: -27%; TDP1 cell CPT: -16%; HT1080 IDH1KD tx: -1%

What do the screens show for `CCN(CC)S(=O)(=O)c1ccc(C(=O)NCCSc2c(-c3ccc(F)cc3)[nH]c3ccccc23)cc1`?
KB-V1 MDR tox: inactive; KB-3-1 tox: inconclusive; DT40 TDP1 no CPT: 6.5µM*; TDP1 cell CPT: 8.2µM*

How did CC(C)CN=C(NS(=O)(=O)c1ccccc1)C(Cl)(Cl)Cl do in these assays?
KB-V1 MDR tox: inconclusive; KB-3-1 tox: 8.2µM*; HT1080-NT tox: 6.5µM*; DT40 TDP1 no CPT: 5.8µM*; TDP1 cell CPT: 4.6µM*; HT1080 IDH1KD tx: 6.5µM*

What do the screens show for `CCOC(=O)c1c(N)n(-c2ccc(C)c(C)c2)c2nc3ccccc3nc12`?
KB-V1 MDR tox: inactive; KB-3-1 tox: inactive

How did CCN(c1ccccc1)S(=O)(=O)c1ccc(Cl)c(C(=O)N(CC2CCCO2)C2CCS(=O)(=O)C2)c1 (stereo not drawn) do in these assays?
KB-V1 MDR tox: inactive; KB-3-1 tox: inactive; HT1080-NT tox: -7%; DT40 TDP1 no CPT: 21µM*; TDP1 cell CPT: inconclusive; HT1080 IDH1KD tx: 2%

Results for COc1ccc(Cl)cc1NC(=O)Nc1ccccc1C(N)=O ?
KB-V1 MDR tox: inactive; KB-3-1 tox: inactive; HT1080-NT tox: 8%; DT40 TDP1 no CPT: 8.2µM*; TDP1 cell CPT: 18µM*; HT1080 IDH1KD tx: 6%

What do the screens show for `CCN(C(=O)c1cn(C)c(=O)c2ccccc12)c1cccc(C)c1`?
KB-V1 MDR tox: inconclusive; KB-3-1 tox: inactive; DT40 TDP1 no CPT: inconclusive; TDP1 cell CPT: -30%

How did COC(=O)c1ccc(C2C=C(c3ccc(Cl)cc3)Nc3nc4ccccc4n32)cc1 (stereo not drawn) do in these assays?
KB-V1 MDR tox: inactive; KB-3-1 tox: inactive; DT40 TDP1 no CPT: 8.2µM*; TDP1 cell CPT: 9.2µM*

How did CCCOc1cccc(NC(=O)c2cc(C)oc2C)c1 do in these assays?
KB-V1 MDR tox: inactive; KB-3-1 tox: inactive; HT1080-NT tox: 0%; DT40 TDP1 no CPT: 16µM*; TDP1 cell CPT: 26µM*; HT1080 IDH1KD tx: 0%

How did COc1ccccc1C1C2CCCCC2(O)CCN1CC(=O)Nc1ccccc1 (stereo not drawn) do in these assays?
KB-V1 MDR tox: inconclusive; KB-3-1 tox: inactive; HT1080-NT tox: -4%; DT40 TDP1 no CPT: inconclusive; TDP1 cell CPT: inconclusive; HT1080 IDH1KD tx: inconclusive

Results for O=C(NCCc1csc(-c2cccnc2)n1)c1cccc(C(F)(F)F)c1 ?
KB-V1 MDR tox: 9.2µM*; KB-3-1 tox: inconclusive

How did O=C(NCc1cccnc1)C(=O)Nc1nc(C23CC4CC(CC(C4)C2)C3)cs1 do in these assays?
KB-V1 MDR tox: inactive; KB-3-1 tox: inactive; HT1080-NT tox: 23%; DT40 TDP1 no CPT: 16µM*; TDP1 cell CPT: inconclusive; HT1080 IDH1KD tx: -11%

Results for COc1ccc([C@H]2CC(=O)C=C(c3cccc(Cl)c3)C2)cc1 ?
KB-V1 MDR tox: inactive; KB-3-1 tox: inactive; HT1080-NT tox: -12%; DT40 TDP1 no CPT: inconclusive; TDP1 cell CPT: inconclusive; HT1080 IDH1KD tx: -1%

How did O=C(NCCc1ccccc1)c1ccc2nc(N3CCCCC3)sc2c1 do in these assays?
KB-V1 MDR tox: inactive; KB-3-1 tox: inactive; DT40 TDP1 no CPT: inconclusive; TDP1 cell CPT: -11%

Results for Cc1cc(C2=CC(=O)C[C@H](c3ccc4c(c3)OCO4)C2)ccc1F ?
KB-V1 MDR tox: inactive; KB-3-1 tox: inactive; HT1080-NT tox: -2%; DT40 TDP1 no CPT: -28%; TDP1 cell CPT: -18%; HT1080 IDH1KD tx: -8%

How did NCCCC[C@H]1CN=C(N)N1CCCCC1CCCCC1 do in these assays?
KB-V1 MDR tox: inactive; KB-3-1 tox: inactive; HT1080-NT tox: 15%; DT40 TDP1 no CPT: inconclusive; TDP1 cell CPT: inconclusive; HT1080 IDH1KD tx: -7%

Results for Cc1nn(-c2ccccn2)c2nc(-c3cccs3)cc(C(=O)NCc3ccco3)c12 ?
KB-V1 MDR tox: inconclusive; KB-3-1 tox: inconclusive; HT1080-NT tox: -16%; DT40 TDP1 no CPT: 23µM*; TDP1 cell CPT: 23µM*; HT1080 IDH1KD tx: -27%

How did Cc1cc(Nc2cccc(O)c2)c2cccc(Br)c2n1 do in these assays?
KB-V1 MDR tox: inactive; KB-3-1 tox: inactive; DT40 TDP1 no CPT: -28%; TDP1 cell CPT: -24%

Results for Nn1c(SCC(=O)Nc2ccc3c(c2)OCCO3)nnc(CCC(=O)O)c1=O ?
KB-V1 MDR tox: inactive; KB-3-1 tox: inactive; HT1080-NT tox: 6%; DT40 TDP1 no CPT: inconclusive; TDP1 cell CPT: 21µM*; HT1080 IDH1KD tx: 8%

What do the screens show for `O=S(=O)(c1ccc(Cl)cc1)N1CCN(c2nc(-c3ccccc3)nc3ccccc23)CC1`?
KB-V1 MDR tox: inactive; KB-3-1 tox: inactive; DT40 TDP1 no CPT: 10µM*; TDP1 cell CPT: inconclusive

Results for O=C(NCCc1ccccc1)C1CC(=O)N(C2CCCC2)C1 (stereo not drawn) ?
KB-V1 MDR tox: inactive; KB-3-1 tox: inactive; HT1080-NT tox: -1%; DT40 TDP1 no CPT: -18%; TDP1 cell CPT: -9%; HT1080 IDH1KD tx: 0%

Results for O=C(NNC(=O)c1cc(-c2ccc(Cl)c(Cl)c2)nc2ccccc12)Nc1ccccc1 ?
KB-V1 MDR tox: inconclusive; KB-3-1 tox: inconclusive; HT1080-NT tox: inconclusive; DT40 TDP1 no CPT: inconclusive; TDP1 cell CPT: 15µM*; HT1080 IDH1KD tx: inconclusive

Results for Cc1ccc(CC(=O)Nc2ccccc2-c2ccccc2)cc1C ?
KB-V1 MDR tox: 21µM*; KB-3-1 tox: inactive; HT1080-NT tox: 12%; DT40 TDP1 no CPT: inconclusive; TDP1 cell CPT: inconclusive; HT1080 IDH1KD tx: 15%

What do the screens show for `CCOC(=O)CNCCC(=O)c1ccc(Br)cc1`?
KB-V1 MDR tox: inactive; KB-3-1 tox: inactive; HT1080-NT tox: -2%; DT40 TDP1 no CPT: 6.5µM*; TDP1 cell CPT: 5.8µM*; HT1080 IDH1KD tx: 5%

What do the screens show for `O=C(CCC(=O)N1CCSc2ccccc21)NCc1ccccc1`?
KB-V1 MDR tox: inactive; KB-3-1 tox: inactive; HT1080-NT tox: -1%; DT40 TDP1 no CPT: -9%; TDP1 cell CPT: inconclusive; HT1080 IDH1KD tx: 4%
